Beta cell apopt: inhibitors of cytokine-induced beta cell apoptosis, primary screen, luminescence | INS-1E cytokine-induced death, ATP luminescence, 48 h; percent of positive-control rescue, neutral wells zero | protection from apoptosis, % (test concentration not listed) | 300,000 compounds, 0.8% hits;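 active = Every replicate reaches about 75%, or at least half do and their mean reaches it too, limit read from the data; inconclusive = At least half of replicates reach the limit but their mean does not; inactive = Under half of replicates reach the limit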;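 also: 0% = cytokine-treated negative control wells and 100% = positive control rescue; higher means more ATP so stronger rescue from cytokine killing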
Calb FLC: C. albicans growth inhibition with fluconazole, primary screen, CaCi-2 strain, Alamar Blue fluorescence; C. albicans CaCi-2 (fluconazole-resistant clinical isolate) + fluconazole, 48 h; growth inhibition, % (concentration not given with the values); 300,000 compounds, 0.57% hits;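 active = growth inhibition above about 58% in most replicates, limit read from the data, passing the limit was not always enough; inconclusive = exactly half the replicates above a set limit; inactive = most replicates below a set limit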;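 also: all wells also contain fluconazole at 8 µg/ml as a sub-toxic cotreatment; 0% = median of DMSO wells and 100% = median of geldanamycin control wells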
Mdm2-MdmX inh: inhibitors of human Mdm2-MdmX association, primary screen, cell-based, luminescence, split luciferase, SaOS-2, uHTS; Protein Mdm4 (Homo sapiens) + E3 ubiquitin-protein ligase Mdm2 (Homo sapiens), …; SaOS-2 split-luciferase Mdm2/MdmX complementation; inhibition, % at 8 µM; 330,000 compounds, 3% hits; AID 485346, 2010;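 active = inhibition of at least 50% at 8 µM in the primary screen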
Target sequence (O15151 whole entry, looked up): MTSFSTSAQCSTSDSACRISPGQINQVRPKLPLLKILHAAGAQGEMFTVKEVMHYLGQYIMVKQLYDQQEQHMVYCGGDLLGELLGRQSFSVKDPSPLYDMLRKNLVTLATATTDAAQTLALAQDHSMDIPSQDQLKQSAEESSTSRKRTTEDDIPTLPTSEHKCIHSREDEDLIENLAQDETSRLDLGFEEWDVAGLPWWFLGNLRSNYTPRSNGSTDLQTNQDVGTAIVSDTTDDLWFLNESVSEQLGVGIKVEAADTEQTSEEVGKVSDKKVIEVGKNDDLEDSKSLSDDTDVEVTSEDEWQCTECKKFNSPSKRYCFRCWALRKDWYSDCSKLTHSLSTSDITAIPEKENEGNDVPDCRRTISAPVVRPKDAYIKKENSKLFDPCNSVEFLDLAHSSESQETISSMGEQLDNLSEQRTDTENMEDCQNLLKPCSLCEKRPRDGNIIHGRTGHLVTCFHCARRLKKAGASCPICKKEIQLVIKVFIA
Target sequence (Q00987 whole entry, looked up): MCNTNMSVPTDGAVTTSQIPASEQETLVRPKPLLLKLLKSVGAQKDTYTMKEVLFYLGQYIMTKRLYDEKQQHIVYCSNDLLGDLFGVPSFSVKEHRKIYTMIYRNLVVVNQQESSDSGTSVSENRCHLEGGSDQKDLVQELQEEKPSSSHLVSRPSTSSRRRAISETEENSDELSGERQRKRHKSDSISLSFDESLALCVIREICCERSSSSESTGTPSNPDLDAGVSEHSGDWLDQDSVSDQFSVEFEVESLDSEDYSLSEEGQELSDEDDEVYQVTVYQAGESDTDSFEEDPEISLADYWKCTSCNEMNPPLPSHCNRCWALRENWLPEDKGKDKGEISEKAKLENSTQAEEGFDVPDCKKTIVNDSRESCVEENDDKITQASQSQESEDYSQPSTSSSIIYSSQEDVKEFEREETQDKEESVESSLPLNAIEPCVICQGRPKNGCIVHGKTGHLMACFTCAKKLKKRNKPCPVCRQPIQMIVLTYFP
CSC inhib: cancer stem cell viability inhibitors, primary screen, luminescence; cancer stem cell-like cells viability; inhibition, % at 7.5 µM; 300,000 compounds, 1.1% hits; AID 2717, 2010; in the data active = inhibition above about 75%; inconclusive = no clear call, values can overlap the other calls; tested in HMLE shEcad cells
SKKanGAS inh: S. pyogenes SKKanGAS growth inhibitors in kanamycin, primary screen, streptokinase expression inhibitor project, SKKanGAS strain, BacTiter-Glo luminescence | 6 h | inhibition, % at 7.5 µM | 300,000 compounds, 1.3% hits | AID 1662, 2009;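 active = mean replicate score, as percent of positive control median, at least 50; inconclusive = mean below 50 but one replicate at or above 50; inactive = mean and every replicate below 50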;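 also: strain carries kanamycin resistance gene driven by streptokinase promoter and grows in 40 µg/ml kanamycin; loss of luminescence reflects streptokinase promoter inhibition or plain growth inhibition; 0% = median of DMSO wells and 100% = positive control at its reference dose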
MPTP inh: mitochondrial permeability transition pore inhibitors, primary screen, biochemical, isolated mouse mitochondria, absorbance | 360,000 compounds, 1.4% hits | AID 602449, 2012 | Ca2+ swelling absorbance, 30 min | inhibition, % at 10 µM;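 active = inhibition of 50% or more, scaled per plate between neutral and stimulator controls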;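 also: 0% = DMSO wells given calcium and 100% = 1 mM EGTA wells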
Rh123 counter: fluorescence retest of MPTP screen hits in isolated mitochondria, single concentration | shares compounds with MPTP inh | membrane potential, Rhodamine 123 fluorescence | inhibition, % at 10 µM | 5,000 compounds, 78% hits | AID 624504, 2012; in the data active = inhibition above about 22%;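 also: 0% = DMSO vehicle and 100% = positive control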
MPTP abs DR: mitochondrial permeability transition pore inhibitors, dose response, biochemical, absorbance, uHTS hits. shares compounds with MPTP inh. isolated mitochondria swelling. IC50, µM. 780 compounds, 58% hits. AID 651561, 2012; in the data active = IC50 below about 20 µM
MPTP cs DR: fluorescent counter-screen in isolated mitochondria, dose response, counter-screen for MPTP inhibitor project, biochemical, fluorescence, uHTS hits. IC50, µM. isolated mitochondria counterscreen, fluorescence read-out. 780 compounds, 49% hits. shares compounds with MPTP inh; in the data active = IC50 below about 80 µM
* marks the source's active call; other numbers are inactive results; i = inactive; ? = inconclusive; / = no result given. Compounds with a hit are over-represented: about 5.4% of the library has one in this group of screens.

SMILES | Beta cell apopt | Calb FLC | Mdm2-MdmX inh | CSC inhib | SKKanGAS inh | MPTP inh | Rh123 counter | others
O=C(NNC(=O)c1cccc(O)c1)Nc1ccc([N+](=O)[O-])cc1 | 1 | 23 | 5 | 3 | 0 | 56* | 36*
O=C(Nc1ccc(F)cc1)Nc1ccccc1N1CCCCC1 | 38 | -6 | 21 | 38 | 8 | 85* | 77*
CCc1ccc(N2C(=O)CC(N3CCN(c4ccccn4)CC3)C2=O)cc1 (configuration not stated) | -6 | 0 | 18 | -19 | 1 | 2 | /
Cc1ccc(-c2nn(C)c(=O)c3ccccc23)cc1CN1CCCCC1 | -5 | -8 | 29 | -6 | -1 | 3 | /
NNC(=O)/C(=C\c1ccco1)NC(=O)c1ccco1 | -9 | 6 | -7 | -6 | -1 | 0 | /
O=C(Nc1cccc(Cl)c1)Nc1nc(-c2ccc(Cl)cc2)cs1 | 43 | -5 | 22 | -14 | -1 | 92* | 94*
Clc1ccc(OCCN2CCN(c3ncnc4sccc34)CC2)cc1 | 106* | 100* | 17 | 19 | / | 100* | 101*
Brc1ccc(NCc2cccc3ccccc23)nc1 | -13 | -14 | 15 | 27 | 27 | 2 | /
CCCCOC(=O)Nc1ccc(C(=O)OCCC)cc1 | -1 | -17 | 3 | 14 | 0 | 5 | /
Cc1cc(CN2CCCC(C(=O)Nc3cccc(-n4cccn4)c3)C2)cc(C)c1O (configuration not stated) | 3 | -6 | 6 | -5 | 2 | 70* | 85*
CCCCCCCCN1C(=O)[C@H](CC(=O)NCC23CC4CC(CC(C4)C2)C3)C[C@@]2(C(=O)OC)CC(C)(C)CC=C12 | / | / | / | / | / | 1 | /
O=[N+]([O-])c1cc(S(=O)(=O)N2CCCCC2)ccc1NCc1cccc(Cl)c1 | 3 | 30 | -12 | 22 | -11 | 3 | /
O=[N+]([O-])c1cc2c(c([N+](=O)[O-])c1)Nc1ccccc1O2 | / | / | / | / | / | 55* | 61*
S=C(Nc1cccc(Br)c1)c1ccccc1 | -3 | 1 | 2 | 5 | -23 | 53* | 71*
CCOC(=O)c1nnn2c1nc(SCC(C)=O)c1ccccc12 | 7 | 2 | -14 | -10 | -7 | 1 | /
Cn1nc(C(=O)Nc2cccc(Cl)c2)cc1C(=O)Nc1cccc(Cl)c1 | 16 | 0 | 44 | 39 | 21 | 57* | 84*
Cc1ccc(C(C)C)c(OCCNCc2ccccc2)c1 | 12 | -29 | 12 | 10 | 8 | 56* | 19 | MPTP abs DR=4.6*;MPTP cs DR=15*
O=C(CSc1nc2ccccc2c(=O)n1NC(=O)Cc1ccccc1)NCCc1ccccc1 | 1 | 5 | -5 | -8 | 2 | 6 | /
S=C(NCc1ccco1)Nc1cccc(Cl)c1 | 8 | -17 | -26 | / | -7 | 60* | 73*
O=C(NCCCCc1ccccc1)Nc1cccc(F)c1 | -1 | 3 | 10 | 6 | -7 | 56* | 96*
Cn1cc(CNCc2cn(C)nc2-c2ccc(C3CCCCC3)cc2)cn1 | 0 | -3 | 25 | / | -5 | 92* | -6 | MPTP abs DR=8.8*;MPTP cs DR=71*
COc1ccc(NC(=S)NNc2ccc([N+](=O)[O-])cc2S(=O)(=O)Nc2ccc(C)cc2C)cc1 | 13 | ? | 8 | 12 | 65* | 97* | 56*
Cc1ccc(S(=O)(=O)Nc2ccccc2CNc2ccc(Br)cn2)cc1 | -5 | 41 | 27 | 20 | 7 | 68* | 70*
CCn1nc(NC(=O)c2ccncc2)c2cc3ccc(C)cc3nc21 | -3 | 38 | -12 | / | 0 | -2 | /
Cn1cccc1-c1cc(C(=O)N/N=C/c2ccc([N+](=O)[O-])cc2)[nH]n1 | 15 | -12 | 41 | 9 | -5 | 0 | /
SMILES | Beta cell apopt | Calb FLC | Mdm2-MdmX inh | CSC inhib | SKKanGAS inh | MPTP inh | Rh123 counter | others
O=C(Nc1ccc(Cl)c(Cl)c1)Nc1ccccc1O | 6 | 25 | -221 | 93* | 14 | 98* | 64*
Cc1c(CC(=O)O)c(=O)oc2cc3occ(-c4ccccc4)c3cc12 | -1 | 37 | 12 | -3 | -2 | 0 | /
COc1cc(-n2nnnc2SCC(=O)N2CCN(c3ccc(F)cc3)CC2)c(OC)cc1Cl | / | -6 | / | / | 23 | 0 | /
CC1CC(C)CN(c2nc(NCc3ccco3)nc(N)c2[N+](=O)[O-])C1 (configuration not stated) | -1 | 6 | 6 | -5 | 2 | 28 | /
Cc1c(C(C)C)c(=O)n(-c2ccc(S(=O)(=O)NCc3ccccc3)cc2)n1C | 105* | 11 | 23 | 0 | -10 | 96* | 83*
CC(C)COc1ccc(C(=O)Nc2ccccc2[N+](=O)[O-])cc1 | / | 38 | -93 | / | -9 | 54* | -10 | MPTP abs DR=>100;MPTP cs DR=>80
Cc1nc(Nc2ccc(C(=O)O)cc2)nc(Nc2ccc(C(=O)O)cc2)c1[N+](=O)[O-] | -7 | 17 | -3 | -9 | 32 | 0 | /
CCCCCC[n+]1ccccc1/C=C/c1ccc(N(C)C)cc1 | / | / | / | / | / | 58* | 103*
CC(C)(C)C1CCC(=NNC(=O)CN(c2ccccc2)S(=O)(=O)c2ccccc2[N+](=O)[O-])CC1 (configuration not stated) | -15 | 16 | 9 | -5 | -10 | 0 | /
Fc1cc(F)cc(NC(=S)Nc2ccccc2N2CCOCC2)c1 | -4 | 3 | 7 | -4 | -7 | 94* | 102*
CC(C)CN1CC(Br)C(=O)NC1=O (configuration not stated) | / | / | / | / | / | 1 | /
CN(C(=O)CSc1nc(N)nn1-c1ccccc1)c1ccccc1 | -3 | -3 | 1 | -4 | 3 | -3 | /
COc1ccc2c(c1)N(C[C@H](C)CN(C)C)c1ccccc1S2 | / | / | / | / | / | 67* | -16 | MPTP abs DR=8.8*;MPTP cs DR=>80
COc1ccc(CC(=O)NCCCSc2ccccc2)cc1OC | 4 | 0 | -13 | / | -5 | 1 | /
N/C(=N\OC(=O)COc1ccc2ccccc2c1)c1cccnc1 | -6 | ? | -36 | 9 | -16 | 61* | 84*
COC(=O)c1ccc(OCc2cc(=O)n3ccsc3n2)cc1 | 0 | 23 | -23 | 2 | -2 | -1 | /

Bioassay records from PubChem BioAssay.
